Assay results: PubChem BioAssay (NCATS)
Inconclusive results are not listed. Calls of active or inactive are those of the source. Calls follow the shape of the dose curve; as a rule, active = well fitted cell-killing curve with a large enough effect; inconclusive = small, poorly fitted or top-dose-only effect, or effect the other way; inactive = no such curve, though single readings can be large or run the other way.
Potency is read from the fitted curve at half-maximal effect.

Test: Quantitative High-Throughput drug screen in 47 multiple myeloma cell lines against the NCATS MIPE library collection: L363_DSMZ cell viability assay (AID 1918984); also: nearly all actives have a fitted effect of over 40% in size
Details: L363 myeloma viability, CellTiter-Glo ATP luminescence, 48 h; series mostly up to 45.8 µM
In short: (§1)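 500 cells/well; MIPE 4.0 drugs pin-transferred; 48 h, 37C, 5% CO2. CellTiter-Glo, 5 min RT, luminescence. Controls: DMSO 100%, media 0%.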
For `Cc1cn(-c2cc(NC(=O)c3ccc(C)c(Nc4nccc(-c5cccnc5)n4)c3)cc(C(F)(F)F)c2)cn1`, the Potency was “inactive”.
In the case of `CCCCCCCCCC(=O)N[C@@H](Cc1c[nH]c2ccccc12)C(=O)N[C@H](CC(N)=O)C(=O)N[C@@H](CC(=O)O)C(=O)N[C@@H]1C(=O)NCC(=O)N[C@@H](CCCN)C(=O)N[C@@H](CC(=O)O)C(=O)N[C@H](C)C(=O)N[C@@H](CC(=O)O)C(=O)NCC(=O)N[C@H](CO)C(=O)N[C@@H]([C@@H](C)CC(=O)O)C(=O)N[C@@H](CC(=O)c2ccccc2N)C(=O)O[C@@H]1C`, the Potency is reported as “inactive”.
For `COc1ccc(OC)c(-c2nnc3ccc(-c4ccc(OC)c(O[C@@H]5CCOC5)c4)nn23)c1`, the Potency was 10.5 µM (active).
For `CNC(=O)c1ccc(-c2cnc3ncc(Cc4ccc5ncccc5c4)n3n2)cc1F`, the Potency was “inactive”.
With `Cc1nc2ccc(CN(C)c3ccc(C(=O)N[C@@H](CCC(=O)O)C(=O)O)s3)cc2c(=O)[nH]1` the Potency was 1.48 µM (active).
With `C[C@@H]1CN(CC(=O)Nc2ccc3c(c2)Cc2cccc(-c4cc(=O)cc(N5CCOCC5)o4)c2S3)C[C@H](C)O1` the Potency was 14.8 µM (active).
For `CC(=O)c1c(C)c2cnc(Nc3ccc(N4CCNCC4)cn3)nc2n(C2CCCC2)c1=O`, the Potency was 23.5 µM (active).
With `COc1cc(C)c(Sc2cnc(NC(=O)c3ccc(CNC(C)C(C)C)cc3)s2)cc1C(=O)N1CCN(C(C)=O)CC1` (centres undefined) the Potency was 9.35 µM (active).
With `COC(=O)C1=C(C)NC(C)=C(C(=O)OCCN2CCN(C(c3ccccc3)c3ccccc3)CC2)C1c1cccc([N+](=O)[O-])c1` (centres undefined) the Potency was “inactive”.
For `CC(=O)OCCN1C(=O)c2c(C)nc3ccc(S(=O)(=O)N4CCOCC4)cc3c2C1=O`, the Potency was “inactive”.
For `C1Cc2[nH]nc(-c3nn[nH]n3)c2C1`, the Potency was “inactive”.
For `CC(=O)Nc1nc(C)c(-c2ccc(Cl)c(S(=O)(=O)NCCO)c2)s1`, the Potency was 1.18 µM (active).
For `Nc1nc(NCCNc2ncc(-n3ccnc3)c(-c3ccc(Cl)cc3Cl)n2)ccc1[N+](=O)[O-]`, the Potency was 5.26 µM (active).
For `Nc1ncnc2c1c(-c1cnc3[nH]ccc3c1)nn2C1CCCC1`, the Potency was 0.0935 µM (active).
In the case of `CNc1nccc(-c2cccnc2Oc2cc(C(=O)Nc3cccc(C(F)(F)F)c3)ccc2C)n1`, the Potency is reported as 14.8 µM (active).
In the case of `Nc1ccn([C@@H]2CS[C@H](CO)O2)c(=O)n1`, the Potency is reported as “inactive”.
In the case of `O=C(O)Cn1nnc(-c2cc(N3CCC(Oc4cc(F)ccc4Br)CC3)no2)n1`, the Potency is reported as “inactive”.
In the case of `Cn1cc(-c2[nH]c3cc(NC(=O)[C@H](N)C4CCCCC4)cc4c3c2C=NNC4=O)cn1`, the Potency is reported as 0.118 µM (active).
With `CN1CCN(c2cc(C(=O)Nc3ccc4c(c3)-c3c(c(C(N)=O)nn3-c3ccc(F)cc3)CC4)c(Cl)cn2)CC1` the Potency was 4.18 µM (active).
With `Cn1c(CNc2ccc(C(=N)N)cc2)nc2cc(C(=O)N(CCC(=O)O)c3ccccn3)ccc21` the Potency was “inactive”.
With `O=C1CCC[C@@H]2[C@H]3CCC[N+]4([O-])CCC[C@@H](CN12)[C@@H]34` (some centres undefined) the Potency was “inactive”.
With `CC(C)c1ccc(Cn2ccc3c4c(N)nc(NC5CC5)nc4ccc32)cc1` the Potency was 0.469 µM (active).
With `N#Cc1c(O)c2c(-c3ccc(-c4ccccc4O)cc3)csc2[nH]c1=O` the Potency was “inactive”.
In the case of `CC=CC1=C(C(=O)O)N2C(=O)[C@H](NC(=O)[C@H](N)c3ccc(O)cc3)[C@@H]2SC1`, the Potency is reported as “inactive”.
For `Cc1c(C)n(Cc2ccc(-c3ccccc3C(=O)O)cc2)c2ccc(C(=O)N[C@@H](C)c3ccc([N+](=O)[O-])cc3)cc12`, the Potency was 0.0935 µM (active).
For `O=C(O)c1ccc2c(c1)nc(Nc1cccc(Cl)c1)c1ccncc12`, the Potency was 4.69 µM (active).
For `Cc1ccc2nc(NC(=O)CSc3nc4c(c(=O)n3-c3ccccc3)SCC4)sc2c1`, the Potency was 11.8 µM (active).

Test: Quantitative High-Throughput drug screen in 47 multiple myeloma cell lines against the NCATS MIPE library collection: KMS34_JCRB cell viability assay (AID 1918985); also: nearly all actives have a fitted effect of over 40% in size
Details: KMS34 myeloma viability, CellTiter-Glo ATP luminescence, 48 h; series mostly up to 45.8 µM
In short: as §1
For `COc1cc2c(cc1-c1c(C)noc1C)ncc1[nH]c(=O)n([C@H](C)c3ccccn3)c12`, the Potency was 0.469 µM (active).
In the case of `Nc1ccc(C(=O)c2cc3c(ccc4ccccc43)[nH]2)cc1`, the Potency is reported as 4.18 µM (active).
In the case of `COc1cc(=C2C=c3ccccc3=N2)[nH]c1=Cc1[nH]c(C)cc1C`, the Potency is reported as 1.48 µM (active).
For `C[C@@]12O[C@@H](C[C@]1(O)CO)n1c3ccccc3c3c4c(c5c6ccccc6n2c5c31)CNC4=O`, the Potency was 0.526 µM (active).
For `CCCCc1nc2cc(C=CC(=O)NO)ccc2n1CCN(CC)CC`, the Potency was 0.372 µM (active).
For `O=C(C=Cc1cccnc1)NCCCCC1CCN(C(=O)c2ccccc2)CC1`, the Potency was 0.0166 µM (active).
For `CC1=C(CO)C(=O)O[C@@H]([C@@H](C)[C@H]2CC[C@H]3[C@@H]4C[C@H]5O[C@]56[C@@H](O)C=CC(=O)[C@]6(C)[C@@H]4CC[C@]23C)C1`, the Potency was 0.118 µM (active).
With `Cc1cc(Nc2nc(N[C@@H](C)c3ccc(F)cc3)c(C#N)cc2F)n[nH]1` the Potency was 0.833 µM (active).

Test: Quantitative High-Throughput drug screen in 47 multiple myeloma cell lines against the NCATS MIPE library collection: OCIMY7_PLB cell viability assay (AID 1918987); also: nearly all actives have a fitted effect of over 65% in size
Details: OCI-MY7 myeloma viability, CellTiter-Glo ATP, 48 h; series mostly up to 45.8 µM
In short: as §1
For `Cc1cn(-c2cc(NC(=O)c3ccc(C)c(Nc4nccc(-c5cccnc5)n4)c3)cc(C(F)(F)F)c2)cn1`, the Potency was “inactive”.
With `Cc1nc2ccc(CN(C)c3ccc(C(=O)N[C@@H](CCC(=O)O)C(=O)O)s3)cc2c(=O)[nH]1` the Potency was “inactive”.
For `COC(=O)C1=C(C)NC(C)=C(C(=O)OCCN2CCN(C(c3ccccc3)c3ccccc3)CC2)C1c1cccc([N+](=O)[O-])c1` (centres undefined), the Potency was “inactive”.
In the case of `COc1cc2c(cc1-c1c(C)noc1C)ncc1[nH]c(=O)n([C@H](C)c3ccccn3)c12`, the Potency is reported as 18.7 µM (active).
For `Nc1ccc(C(=O)c2cc3c(ccc4ccccc43)[nH]2)cc1`, the Potency was 0.743 µM (active).
For `Nc1nc(NCCNc2ncc(-n3ccnc3)c(-c3ccc(Cl)cc3Cl)n2)ccc1[N+](=O)[O-]`, the Potency was 5.26 µM (active).
For `CNc1nccc(-c2cccnc2Oc2cc(C(=O)Nc3cccc(C(F)(F)F)c3)ccc2C)n1`, the Potency was 1.66 µM (active).
With `COc1cc(=C2C=c3ccccc3=N2)[nH]c1=Cc1[nH]c(C)cc1C` the Potency was 1.48 µM (active).
With `C[C@@]12O[C@@H](C[C@]1(O)CO)n1c3ccccc3c3c4c(c5c6ccccc6n2c5c31)CNC4=O` the Potency was 0.0662 µM (active).
In the case of `CN1CCN(c2cc(C(=O)Nc3ccc4c(c3)-c3c(c(C(N)=O)nn3-c3ccc(F)cc3)CC4)c(Cl)cn2)CC1`, the Potency is reported as 0.187 µM (active).
In the case of `CCCCc1nc2cc(C=CC(=O)NO)ccc2n1CCN(CC)CC`, the Potency is reported as 0.935 µM (active).
With `O=C(C=Cc1cccnc1)NCCCCC1CCN(C(=O)c2ccccc2)CC1` the Potency was 0.0105 µM (active).
In the case of `CC1=C(CO)C(=O)O[C@@H]([C@@H](C)[C@H]2CC[C@H]3[C@@H]4C[C@H]5O[C@]56[C@@H](O)C=CC(=O)[C@]6(C)[C@@H]4CC[C@]23C)C1`, the Potency is reported as 0.105 µM (active).
For `Cc1cc(Nc2nc(N[C@@H](C)c3ccc(F)cc3)c(C#N)cc2F)n[nH]1`, the Potency was 0.418 µM (active).
